Our source for the Potency values is PubChem BioAssay (Tox21).

Each structure is given as a SMILES string. Active and inactive are the calls of the source. Unless noted, calls come from the whole dose curve; as a rule, active = well fitted curve in the direction sought with a large enough effect in the repeat runs; inconclusive = weak or mixed curves; inactive = no such curve, though single readings can be large; an effect the other way counts as inactive or inconclusive.

The nature of experiment [1]: qHTS assay to identify small molecule antagonists of the glucocorticoid receptor (GR) signaling pathway - cell viability counter screen (AID 720693). Note: nearly all actives have a fitted effect of over 55% in size.
Experiment [2] is described as follows: qHTS assay for identifying genotoxic compounds that show differential cytotoxicity against isogenic chicken DT40 cell lines with known DNA damage response pathways - Rad54/Ku70 mutant cell line (AID 743015). Note: nearly all actives have a fitted effect of over 60% in size. Note: potency is the fitted concentration of half-maximal effect. In general terms: In qHTS, concentration-response curves come from the screen itself.
Experiment [3] is described as follows: qHTS assay to identify small molecule antagonists of the androgen receptor (AR) signaling pathway - cell viability counter screen (AID 743033; note: nearly all actives have a fitted effect of over 45% in size).
Experiment [4] can be described thus: qHTS assay to identify small molecule antagonists of the androgen receptor (AR) signaling pathway using the MDA cell line - cell viability counter screen (AID 743041; note: nearly all actives have a fitted effect of over 45% in size). The gist of the method:
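MDA-kb2 AR-luc human breast carcinoma cells (MMTV-luciferase, AR/GR responsive) were treated with compounds plus R1881 agonist for 16 h at 37 °C. Viability was read as CellTiter-Fluor fluorescence in the same wells as the reporter assay.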

For experiment [5], the system named is thyroid hormone receptor (rat, GH3 cells). Briefly: qHTS assay to identify small molecule agonists of the thyroid receptor (TR) signaling pathway (AID 743066; calls by dose curve).
The nature of experiment [6]: qHTS assay to identify small molecule antagonists of the estrogen receptor alpha (ER-alpha) signaling pathway - cell viability counter screen (AID 743074; calls by dose curve; note: nearly all actives have a fitted effect of over 45% in size; note: potency is the fitted concentration of half-maximal effect).
In experiment [7] the target is Estrogen receptor (Homo sapiens) (UniProt P03372). The experiment can be described thus: qHTS assay to identify small molecule agonists of the estrogen receptor alpha (ER-alpha) signaling pathway (AID 743075; calls by dose curve).
Chain of Estrogen receptor (Homo sapiens) (P03372 whole entry, looked up): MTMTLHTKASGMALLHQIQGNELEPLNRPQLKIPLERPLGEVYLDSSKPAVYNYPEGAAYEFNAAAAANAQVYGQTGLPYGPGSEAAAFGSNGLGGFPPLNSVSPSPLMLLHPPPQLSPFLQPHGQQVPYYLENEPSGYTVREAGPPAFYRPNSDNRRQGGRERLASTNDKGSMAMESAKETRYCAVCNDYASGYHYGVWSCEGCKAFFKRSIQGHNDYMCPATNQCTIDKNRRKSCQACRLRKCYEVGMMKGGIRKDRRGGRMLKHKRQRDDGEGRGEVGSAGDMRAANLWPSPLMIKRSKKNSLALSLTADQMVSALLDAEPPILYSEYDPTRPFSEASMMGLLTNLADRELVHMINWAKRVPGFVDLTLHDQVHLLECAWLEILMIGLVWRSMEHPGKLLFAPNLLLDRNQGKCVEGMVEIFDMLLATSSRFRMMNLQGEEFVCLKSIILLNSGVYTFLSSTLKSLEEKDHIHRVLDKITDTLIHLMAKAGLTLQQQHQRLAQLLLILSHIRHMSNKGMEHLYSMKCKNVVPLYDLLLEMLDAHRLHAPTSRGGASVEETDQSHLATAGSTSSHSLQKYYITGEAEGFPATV
Experiment [8] shares this target. Briefly: qHTS assay to identify small molecule agonists of the estrogen receptor alpha (ER-alpha) signaling pathway using the BG1 cell line (AID 743079). Note: nearly all actives have a fitted effect of over 20% in size. Note: potency is the fitted concentration of half-maximal effect.
Experiment [9] is described as follows: qHTS assay to identify small molecule antagonists of the estrogen receptor alpha (ER-alpha) signaling pathway using the BG1 cell line (AID 743080; calls by dose curve;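 note: BG1 cells stimulated with 17beta-estradiol alongside compound; series mostly up to about 70 µM; nearly all actives have a fitted effect of over 25% in size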). The gist of the method:
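BG1-Luc-4E2 cells (endogenous full-length ER-alpha, stable 4×ERE-luciferase) were starved 5 days in phenol-red-free medium with 10% charcoal-stripped FBS, plated 24 h, then given compound plus 17beta-estradiol for 21.5 h at 37 C; ONE-Glo luminescence read after 30 min.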

The nature of experiment [10]: qHTS assay to identify small molecule antagonists of the estrogen receptor alpha (ER-alpha) signaling pathway using the BG1 cell line - cell viability counter screen (AID 743081).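 Note: compound given together with 17beta-estradiol as the ER stimulus; series mostly up to about 70 µM; nearly all actives have a fitted effect of over 45% in size.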
The target in a further experiment is Aromatase (Homo sapiens) (UniProt P11511). The experiment can be described thus: qHTS assay to identify aromatase inhibitors (AID 743083). Note: series mostly up to about 70 µM; nearly all actives have a fitted effect of over 55% in size.
Chain of Aromatase (Homo sapiens) (P11511 whole entry, looked up): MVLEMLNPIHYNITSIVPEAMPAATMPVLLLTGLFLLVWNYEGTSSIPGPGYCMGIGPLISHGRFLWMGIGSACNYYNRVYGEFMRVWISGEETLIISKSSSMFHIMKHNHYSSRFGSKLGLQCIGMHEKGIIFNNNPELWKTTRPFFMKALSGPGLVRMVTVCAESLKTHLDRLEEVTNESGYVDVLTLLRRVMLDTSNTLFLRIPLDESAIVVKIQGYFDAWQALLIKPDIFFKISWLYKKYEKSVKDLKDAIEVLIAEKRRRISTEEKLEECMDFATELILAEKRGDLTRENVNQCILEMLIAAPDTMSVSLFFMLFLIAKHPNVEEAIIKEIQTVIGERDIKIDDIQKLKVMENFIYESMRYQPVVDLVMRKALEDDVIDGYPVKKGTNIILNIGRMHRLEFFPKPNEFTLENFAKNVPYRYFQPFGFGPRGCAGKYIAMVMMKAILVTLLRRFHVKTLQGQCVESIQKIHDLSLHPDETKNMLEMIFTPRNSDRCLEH
Experiment [11] in a line: qHTS assay for identifying genotoxic compounds that show differential cytotoxicity against isogenic chicken DT40 cell lines with known DNA damage response pathways - wild type cell line (AID 743012). Note: nearly all actives have a fitted effect of over 60% in size. Note: potency is the fitted concentration of half-maximal effect. The procedure, abridged:
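Using parental DT40 (300 cells/well), compounds delivered in DMSO incubate 40 h at 37 C/5% CO2. CellTiter-Glo reagent then stands 30 min at room temperature, and luminescence gives cell viability.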

Experiment [12] is described as follows: qHTS assay for identifying genotoxic compounds that show differential cytotoxicity against isogenic chicken DT40 cell lines with known DNA damage response pathways - Rev3 mutant cell line (AID 743014). Note: nearly all actives have a fitted effect of over 55% in size. Note: potency is the fitted concentration of half-maximal effect.
Experiment [13] addresses Androgen receptor (Homo sapiens) (UniProt P10275). Briefly: qHTS assay to identify small molecule antagonists of the androgen receptor (AR) signaling pathway (AID 743035; active = well fitted inhibition curve with a large enough effect in the signal ratio in the repeat runs, not every such curve was filed as active; inconclusive = weak or mixed curves, or effect the other way; inactive = no such curve, though single readings can be large or run the other way; the % refers to the signal ratio; note: potency is the fitted concentration of half-maximal effect). The procedure, abridged:
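Using qHTS, AR-UAS-bla GripTite HEK293 cells received compound, then R1881, and were cultured 16 h at 37C/5% CO2 before a 2 h room-temperature LiveBLAzer B/G FRET substrate step and fluorescence measurement.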

For experiment [14] the target is unchanged. Briefly: qHTS assay to identify small molecule agonists of the androgen receptor (AR) signaling pathway using the MDA cell line (AID 743040; note: nearly all actives have a fitted effect of over 20% in size; note: potency is the fitted concentration of half-maximal effect). The procedure, abridged:
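MDA-kb2 breast carcinoma cells stably carrying an MMTV-driven luciferase reporter (AR- and GR-responsive) were seeded and held 5 h at 37C, 0% CO2, then exposed to compounds in DMSO for 16 h. Luminescence was read 30 min after ONE-Glo addition.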

The target is the same in experiment [15]. Briefly: qHTS assay to identify small molecule antagonists of the androgen receptor (AR) signaling pathway using the MDA cell line (AID 743042; note: nearly all actives have a fitted effect of over 55% in size). The gist of the method:
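MDA-kb2 cells (human breast carcinoma, stably carrying an MMTV-luciferase reporter responsive to AR and GR) were plated at 3,000 cells/well and preincubated 5 hr at 37C, then given compound plus R1881 agonist for 16 h. ONE-Glo luminescence was read.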

Experiment [16] can be described thus: qHTS assay to identify small molecule antagonists of the thyroid receptor (TR) signaling pathway - cell viability counter screen (AID 743064). Note: nearly all actives have a fitted effect of over 50% in size. The procedure, abridged:
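In-well cytotoxicity read by CellTiter-Fluor (30 min, 37 C) following 23.5 h exposure of GH3 cells bearing a TRE-luciferase sensor. Compounds were added alongside 1 nM (final) T3 to drive TR transactivation.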

Experiment [17] in a line: qHTS assay to identify small molecule antagonists of the thyroid receptor (TR) signaling pathway (AID 743065). Note: nearly all actives have a fitted effect of over 55% in size. Note: potency is the fitted concentration of half-maximal effect. The gist of the method: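 GH3.TRE-Luc rat pituitary cells carrying two TR response elements driving luciferase were plated for 4 h, given compound plus 1 nM T3 (final), and incubated 23.5 h at 37 C. ONE-Glo luminescence measured reporter inhibition; CellTiter-Fluor fluorescence tracked cytotoxicity.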

Experiment [18] concerns the target Estrogen receptor (Homo sapiens) (UniProt P03372). The experiment can be described thus: qHTS assay to identify small molecule antagonists of the estrogen receptor alpha (ER-alpha) signaling pathway (AID 743069; active = well fitted curve in the direction sought with a large enough effect in the signal ratio in the repeat runs, not every such curve was filed as active; inconclusive = weak or mixed curves, or effect the other way; inactive = no such curve, though single readings can be large or run the other way; the % refers to the signal ratio; note: potency is the fitted concentration of half-maximal effect). The procedure, abridged:
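HEK293 cells stably carrying an ER-alpha-UAS-bla beta-lactamase reporter were pre-cultured overnight in 2% charcoal-stripped FBS medium. Test compounds in DMSO were added together with 17beta-estradiol for 18 hr at 37C. Read-out was fluorescence after 2 hr with LiveBLAzer B/G FRET substrate at room temperature.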

Chain of Androgen receptor (Homo sapiens) (P10275 whole entry, looked up): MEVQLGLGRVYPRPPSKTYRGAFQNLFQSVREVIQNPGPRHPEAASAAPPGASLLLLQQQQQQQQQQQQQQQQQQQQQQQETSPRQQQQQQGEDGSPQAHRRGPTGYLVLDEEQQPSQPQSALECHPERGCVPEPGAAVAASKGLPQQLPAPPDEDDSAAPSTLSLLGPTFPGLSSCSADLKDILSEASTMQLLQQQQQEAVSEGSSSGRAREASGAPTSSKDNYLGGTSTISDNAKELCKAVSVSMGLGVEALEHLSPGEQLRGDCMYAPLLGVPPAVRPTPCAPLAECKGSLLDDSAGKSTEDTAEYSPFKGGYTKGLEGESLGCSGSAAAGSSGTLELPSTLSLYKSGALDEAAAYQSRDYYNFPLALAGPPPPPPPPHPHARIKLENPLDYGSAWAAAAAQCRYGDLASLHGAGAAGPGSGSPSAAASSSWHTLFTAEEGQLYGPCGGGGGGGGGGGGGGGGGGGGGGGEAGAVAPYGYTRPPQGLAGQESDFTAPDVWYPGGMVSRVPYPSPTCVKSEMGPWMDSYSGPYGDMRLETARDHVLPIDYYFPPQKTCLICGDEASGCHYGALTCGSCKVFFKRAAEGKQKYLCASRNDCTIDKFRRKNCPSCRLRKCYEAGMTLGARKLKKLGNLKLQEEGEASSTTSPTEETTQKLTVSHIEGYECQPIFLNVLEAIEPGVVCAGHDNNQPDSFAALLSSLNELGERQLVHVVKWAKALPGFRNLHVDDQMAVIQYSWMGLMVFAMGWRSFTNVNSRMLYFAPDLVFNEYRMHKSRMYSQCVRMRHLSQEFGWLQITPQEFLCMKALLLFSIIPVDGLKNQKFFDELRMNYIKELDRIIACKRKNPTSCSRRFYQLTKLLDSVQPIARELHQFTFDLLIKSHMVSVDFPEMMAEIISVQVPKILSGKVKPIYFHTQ

As for `CCOC(=O)Cc1cccc2ccccc12`, the Potency entry in [1], in [2], in [3], in experiment [4], in experiment [5] and in experiment [6] was “inactive” each time. The Potency entry (in experiment [7]; in [8]; in [9]; in experiment [10]; with Aromatase (Homo sapiens)) was “inactive” in each case.
On to `CCC(=O)O[C@]1(C(=O)CCl)[C@@H](C)C[C@H]2[C@@H]3CCC4=CC(=O)C=C[C@]4(C)[C@@]3(F)[C@@H](O)C[C@@]21C`, for which the Potency in experiment [11] is 13.3 µM (active); in [12], 2.37 µM (active); in experiment [2], 29.8 µM (active); in experiment [13], 7.56 µM (active); in [14], 0.0019 µM (active). For the same compound, the Potency result in [15], in experiment [16], in experiment [17], in experiment [5], in experiment [18] and in experiment [6] was “inactive” throughout. Also, the Potency entry (in experiment [7]; in experiment [8]; in experiment [10]; in the experiment with Aromatase (Homo sapiens)) was “inactive” in each case.
Turning to `CC(=O)c1cccc([N+](=O)[O-])c1`, the Potency result in experiment [1], in [3], in [16], in [17], in experiment [5] and in experiment [18] was “inactive” in each case. Also, the Potency entry (in [6]; in experiment [7]; in experiment [8]; in experiment [9]; in experiment [10]; with Aromatase (Homo sapiens)) was “inactive” throughout.
As for `O=C(CS)Nc1ccccc1`, the Potency in experiment [11] was 11.9 µM (active); in experiment [12], 21.1 µM (active); in experiment [2] it was 18.8 µM (active); in [18], 15.1 µM [inconclusive] (active); in [8], 21.1 µM (active). Further, the Potency result (in experiment [5]; in [6]; in experiment [7]; in experiment [9]; in the experiment with Aromatase (Homo sapiens)) was “inactive” throughout.
Regarding `O=S(c1cc(Cl)cc(Cl)c1O)c1cc(Cl)cc(Cl)c1O`, the Potency entry in [3], in experiment [14], in experiment [4], in [15], in experiment [5] and in [6] was “inactive” in each case. For the same compound, the Potency result (in experiment [7]; in experiment [8]; in experiment [9]; in experiment [10]; with Aromatase (Homo sapiens)) was “inactive” each time.
For `C#CCN(C)CCCOc1ccc(Cl)cc1Cl`, the Potency entry in [1], in [12], in [3], in experiment [4], in experiment [5] and in [18] was “inactive” throughout. Also, the Potency entry (in experiment [6]; in [7]; in experiment [10]; with Aromatase (Homo sapiens)) was “inactive” in each case. Moreover, the Potency in experiment [8] was 29.8 µM (active).
Consider `O=C(c1ccc(F)cc1)C1CCN(CCn2c(=S)[nH]c3ccccc3c2=O)CC1`, for which the values for the Potency in experiment [11] and in experiment [2] were 18.8 µM (active) and 6.68 µM (active), respectively. The Potency result in experiment [3], in experiment [14], in experiment [4], in [15], in experiment [16] and in experiment [17] was “inactive” each time. Moreover, the Potency result (in [5]; in experiment [6]; in experiment [10]; in the experiment with Aromatase (Homo sapiens)) was “inactive” in each case.
`COc1cc2nc(N3CCN(C(=O)C4COc5ccccc5O4)CC3)nc(N)c2cc1OC` (configuration not stated): the Potency entry in experiment [1], in experiment [12], in [3], in experiment [4], in experiment [5] and in experiment [6] was “inactive” in each case. Also, in experiment [10], the Potency result was “inactive”. For the same compound, the Potency in experiment [17] is 29.8 µM (active).
On to `CCC(CC)Nc1ccc(C)c(C)c1`, for which the Potency result in experiment [1], in experiment [16], in [5], in [18], in [6] and in experiment [7] was “inactive” each time. The Potency entry (in experiment [8]; in experiment [9]; in experiment [10]; with Aromatase (Homo sapiens)) was “inactive” in each case.
With `CC(C)(O)c1ccc(CNC(=O)c2cccnc2Oc2ccc(F)cc2)cc1`, the Potency result in experiment [1], in experiment [4], in experiment [17], in experiment [5], in experiment [6] and in experiment [10] was “inactive” throughout.
For `Cc1cc(C(=O)O)ccc1[N+](=O)[O-]`, the Potency entry in experiment [11], in experiment [2], in experiment [4], in [16], in experiment [17] and in experiment [5] was “inactive” each time. Further, the Potency entry (in experiment [6]; in experiment [7]; in [8]; in experiment [9]; in experiment [10]; in the experiment with Aromatase (Homo sapiens)) was “inactive” each time.
Take `CC(=O)OC[C@H]1O[C@@H](n2ncc(=O)[nH]c2=O)[C@H](OC(C)=O)[C@@H]1OC(C)=O`: the Potency entry in [1], in experiment [14], in experiment [4], in [15], in [16] and in experiment [5] was “inactive” in each case. In addition, the Potency result (in experiment [6]; in experiment [7]; in experiment [8]; in experiment [9]; in [10]; with Aromatase (Homo sapiens)) was “inactive” in each case. Also, the Potency in experiment [2] is 1.06 µM (active); in experiment [13], 5.35 µM (active).
In the case of `COc1cc(Cl)c(OC)cc1N`, the Potency entry (in experiment [1]; in experiment [4]; in experiment [16]; in experiment [10]; with Aromatase (Homo sapiens)) was “inactive” in each case.
As to `CCCCC(=O)OCC(=O)[C@H]1[C@H](C)C[C@H]2[C@@H]3C[C@H](F)C4=CC(=O)C=C[C@]4(C)[C@@]3(F)[C@@H](O)C[C@@]21C`, the Potency result in [1], in experiment [4], in experiment [15], in experiment [5], in experiment [7] and in experiment [8] was “inactive” each time. Besides, the Potency result (in experiment [10]; with Aromatase (Homo sapiens)) was “inactive” in each case. Moreover, the Potency in experiment [14] was 0.0047 µM (active).
On to `CCOCC(O)COc1ccc(NC(=O)CC[S+](C)C)cc1` (configuration not stated), for which the Potency entry in [1], in experiment [2], in experiment [3], in [4], in experiment [16] and in experiment [5] was “inactive” in each case. The Potency entry in experiment [18], in [6], in [7], in experiment [8], in experiment [9] and in [10] was “inactive” in each case. Moreover, in the experiment with Aromatase (Homo sapiens), the Potency result was “inactive”.
As to `CCCCCCCCCCCCN1CCCCCC1=O`, the Potency result in [1], in [3], in experiment [4], in experiment [16], in [5] and in [10] was “inactive” throughout. Moreover, in experiment [6], the Potency is 43.6 µM (active).
`c1ccc(C(O[C@H]2CCCN(CCc3ccc4c(c3)OCO4)C2)c2ccccc2)cc1`: the Potency is 23.7 µM (active) in experiment [11], 29.8 µM (active) in [12], 29.8 µM (active) in [2] and 26.6 µM (active) in experiment [17]. Further, the Potency entry in experiment [3], in experiment [4], in [18], in [6], in experiment [7] and in experiment [8] was “inactive” each time. The Potency result in experiment [9] and in experiment [10] was “inactive” throughout.
Take `COC(C)OC`: the Potency entry in experiment [11], in experiment [12], in experiment [2], in experiment [4], in experiment [16] and in [17] was “inactive” throughout. The Potency result in [5], in experiment [18], in [6], in experiment [7], in experiment [8] and in experiment [9] was “inactive” in each case. In addition, the Potency result (in [10]; with Aromatase (Homo sapiens)) was “inactive” each time.
